Experimental data taken from PubChem BioAssay AID2599 (Sanford-Burnham Center for Chemical Genomics, 2010).
Screen size: about 330,000 compounds; about 5,800 (1.8%) were called active.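 How the source made its calls: active means inhibition above about 50% at the single tested dose (limit read from the data); inactive means the rest.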 The full list was thinned out, with actives kept by preference.

target: Sentrin-specific protease 6 (Homo sapiens) (UniProt Q9GZR1); assay: inhibition of human SENP6 catalytic domain – biochemical, luminescence, uHTS, primary screen (AID 2599); details: Recombinant SENP6 catalytic domain, aminoluciferin luminescence; at 10 µM; hits give high values;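 further: plate controls were DMSO wells with enzyme for no effect and DMSO wells lacking enzyme for full effect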
Sequence (Q9GZR1 628-1112 limits assumed): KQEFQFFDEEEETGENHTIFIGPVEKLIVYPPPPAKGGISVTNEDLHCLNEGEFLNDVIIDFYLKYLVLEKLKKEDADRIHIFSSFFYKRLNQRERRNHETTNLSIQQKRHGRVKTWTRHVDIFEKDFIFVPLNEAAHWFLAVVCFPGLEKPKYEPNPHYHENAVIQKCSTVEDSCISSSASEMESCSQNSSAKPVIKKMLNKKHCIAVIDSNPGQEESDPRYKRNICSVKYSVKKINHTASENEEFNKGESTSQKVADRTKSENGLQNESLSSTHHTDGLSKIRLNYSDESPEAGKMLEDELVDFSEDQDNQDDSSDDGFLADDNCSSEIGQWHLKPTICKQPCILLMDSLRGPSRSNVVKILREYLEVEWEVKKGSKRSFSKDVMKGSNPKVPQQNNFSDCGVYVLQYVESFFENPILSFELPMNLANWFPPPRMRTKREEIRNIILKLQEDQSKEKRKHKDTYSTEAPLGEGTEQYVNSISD

Which inhibition does the source give for `CCOc1ccc(NC(=S)NC(=O)/C=C/c2ccc(OC)cc2)c([N+](=O)[O-])c1` here?
Its inhibition is -2.86% (inactive).

With `COc1ccc(N2CCN(CCCNC(=O)C3CCN(S(=O)(=O)N4CCOCC4)CC3)CC2)cc1` as the compound, how does the inhibition read?
Its inhibition is 8.09% (inactive).

For `COc1ccc(C2C=C(c3ccc(Br)cc3)Nc3nc(NS(C)(=O)=O)nn32)cc1` (stereo not drawn), which inhibition is on record?
The inhibition was 3.75% (inactive).

With `O=S(=O)(Nc1ccc(O)c2ccccc12)c1ccc(OC(F)(F)F)cc1` as the compound, how does the inhibition read?
The inhibition was 74.9% (active).

Which inhibition does the source give for `Cc1cc2c(cc1C)N(Cc1ccccc1)C1=NCCCN12` here?
The inhibition was -12.7% (inactive).

Which inhibition does the source give for `O=C(Cc1ccc(S(=O)(=O)N2CCCC2)s1)NC1CCCCCC1` here?
The inhibition was -13.1% (inactive).

Which inhibition does the source give for `O=C(O)c1ccc2c(c1)C(=O)N(NC(=O)c1ccc(O)cc1)C2=O` here?
Its inhibition is -2.08% (inactive).

With `CSc1cccc(NC(=O)CSc2ccccc2)c1` as the compound, how does the inhibition read?
The inhibition was -11% (inactive).

For `O=C(O)c1cc(Cl)c(Cl)cc1C(=O)Nc1cccc2ncccc12`, which inhibition is on record?
Its inhibition is 57% (active).

How did the inhibition turn out when `O=C1NNC(c2ccccc2)=N/C1=C\c1ccc(Cl)cc1` was run?
Its inhibition is 29.3% (inactive).

With `O=C1CCC(=O)N1c1ccc(NCCc2ccccc2F)c([N+](=O)[O-])c1` as the compound, how does the inhibition read?
Its inhibition is 11.8% (inactive).

For `Cc1nc2ccc(C(=O)N/N=C/c3ccc(O)cc3)cc2[nH]1`, which inhibition is on record?
Its inhibition is -6.89% (inactive).

With `CCCc1ccc(OCCNC(=O)c2ccco2)cc1` as the compound, how does the inhibition read?
Its inhibition is 14.5% (inactive).

With `COc1ccccc1CC(=O)Nc1ccc(F)cc1F` as the compound, how does the inhibition read?
The inhibition was -5.72% (inactive).

Which inhibition does the source give for `O=[N+]([O-])c1ccc(C=Nc2ccc(Cl)cc2Cl)s1` here?
The inhibition was 57.5% (active).

With `N#CC1=C(N)C(C#N)(C#N)[C@H](c2ccsc2)[C@H]2COCC=C12` as the compound, how does the inhibition read?
The inhibition was -0.527% (inactive).

`CN(C)C(=O)c1ccc(NC(=O)COC(=O)c2cc3c(s2)CCCCC3)cc1` was tested. Which inhibition did it give?
The inhibition was -9.42% (inactive).

With `COc1ccc(C(=O)Nc2nc(-c3ccc(OC)cc3)c(-c3ccc([N+](=O)[O-])cc3)s2)cc1` as the compound, how does the inhibition read?
The inhibition was -31.8% (inactive).

Which inhibition does the source give for `COc1cc(SC)ccc1C(=O)Nc1nc(C)cs1` here?
Its inhibition is 97.3% (active).

Which inhibition does the source give for `Cc1cccc(N)c1SC1CCCCC1O` (stereo not drawn) here?
Its inhibition is 14.9% (inactive).

How did the inhibition turn out when `CC(=O)N(C1=C(Cl)C(=O)c2ccccc2C1=O)c1ccc(C(=O)O)cc1` was run?
The inhibition was 81.4% (active).

How did the inhibition turn out when `O=C1CSc2ccc(C(=O)NCc3ccccn3)cc2N1` was run?
The inhibition was 0.274% (inactive).

`O=C(OCc1ccc(-c2ccccc2)cc1)c1cccc(O)c1` was tested. Which inhibition did it give?
The inhibition was 2.41% (inactive).

Which inhibition does the source give for `Cc1ccccc1C(=O)NC(=S)Nc1ccc(N2CCN(C(=O)c3ccccc3)CC2)cc1` here?
The inhibition was 2.96% (inactive).

Which inhibition does the source give for `N#C/C(=C(/O)Cc1cccc2ccccc12)c1nc2ccccc2s1` here?
The inhibition was 1.83% (inactive).

Which inhibition does the source give for `CCn1cc(C(=O)OCC(=O)Nc2cccc(C)c2)c(=O)c2ccc(C)nc21` here?
The inhibition was -16.3% (inactive).

Which inhibition does the source give for `Cc1cc(NC(=O)CN2C(=O)NC(CC(C)C)C2=O)no1` (stereo not drawn) here?
Its inhibition is -8.76% (inactive).

With `CCn1c(NC(=O)c2nn(C)cc2Br)nc2ccccc21` as the compound, how does the inhibition read?
The inhibition was -7.2% (inactive).

For `O=C(OCC(=O)N1CCN(c2ccccc2)CC1)c1ccc([N+](=O)[O-])s1`, which inhibition is on record?
The inhibition was 49.4% (inactive).

With `c1ccc(CCc2nc(-c3ccncc3)no2)cc1` as the compound, how does the inhibition read?
The inhibition was -15.3% (inactive).

For `COCCNc1nnc(SCC(=O)NNC(=O)c2ccco2)s1`, which inhibition is on record?
Its inhibition is 0.175% (inactive).

Which inhibition does the source give for `O=C(Nc1ccc(F)cc1)c1cc2c(s1)CCCC2` here?
Its inhibition is 89% (active).

`O=C(Nc1nccs1)C1CCN(S(=O)(=O)c2ccc(Cl)c(C(F)(F)F)c2)CC1` was tested. Which inhibition did it give?
Its inhibition is -4.6% (inactive).

How did the inhibition turn out when `Cc1nc(N)c(Br)c(C)c1Br` was run?
The inhibition was 0% (inactive).

`COc1cccc(OCC(O)CNC(=O)c2oc3c(C)c(C)ccc3c2C)c1` (stereo not drawn) was tested. Which inhibition did it give?
Its inhibition is 95.6% (active).

`COc1ccc(C(=O)NC(=S)Nc2ccc(Cl)cn2)cc1OC` was tested. Which inhibition did it give?
Its inhibition is -0.015% (inactive).

How did the inhibition turn out when `CN(CC(=O)Nc1ccc(Cl)cc1)C(=O)CNC(=O)c1ccc2ccccc2c1` was run?
Its inhibition is 64.9% (active).

Which inhibition does the source give for `CCOC(=O)C(CC)Sc1ncnc2c1nnn2-c1ccc(F)cc1` (stereo not drawn) here?
The inhibition was -3.73% (inactive).

For `CCCNC(=S)NC1CC2CCCC(C1)N2CC(C)C` (stereo not drawn), which inhibition is on record?
The inhibition was -7.92% (inactive).

Which inhibition does the source give for `O=C(NC(Nc1nc2ccc([N+](=O)[O-])cc2s1)(C(F)(F)F)C(F)(F)F)c1ccccc1` here?
The inhibition was -1.71% (inactive).

With `CCc1ccc(NC(=O)CN2C(=O)CSC2=O)cc1` as the compound, how does the inhibition read?
Its inhibition is 3.31% (inactive).

With `COc1cccc(CNn2cn[nH]c2=S)c1OCc1ccccc1` as the compound, how does the inhibition read?
The inhibition was -3.63% (inactive).

`CSc1ccc(/C=N\NC(=O)CC(=O)NC(C)C)cc1` was tested. Which inhibition did it give?
Its inhibition is -5.21% (inactive).

How did the inhibition turn out when `CC(Oc1cccc(Cl)c1)C(=O)NC1CC(C)(C)NC(C)(C)C1` (stereo not drawn) was run?
Its inhibition is 0.854% (inactive).

How did the inhibition turn out when `CN(C(=O)c1cccc(NC(=O)C2CCN(C(=O)OC(C)(C)C)CC2)c1)C1CCC1` was run?
Its inhibition is -7.07% (inactive).

`Cc1nnc(SCC(=O)Nc2ccc(S(=O)(=O)Nc3ccc(Cl)nn3)cc2)s1` was tested. Which inhibition did it give?
Its inhibition is -2.31% (inactive).

`Cc1[nH]c(C)c(S(=O)(=O)N2CCC(C)CC2)c1C(=O)N1CCCC1` was tested. Which inhibition did it give?
Its inhibition is 0.187% (inactive).

`O=C1/C(=C/c2cccs2)CCc2ccccc21` was tested. Which inhibition did it give?
The inhibition was 94.5% (active).

`Brc1ccc2nc(N3CCCC3)sc2c1` was tested. Which inhibition did it give?
The inhibition was 75.4% (active).

`Cc1c(C(=O)Nc2ccccn2)oc2ccc(Br)cc12` was tested. Which inhibition did it give?
Its inhibition is 56.3% (active).

`CCOc1ccc(OCC)c(NC(=O)CCS(=O)(=O)c2ccc(C)cc2)c1` was tested. Which inhibition did it give?
Its inhibition is -6.59% (inactive).

`CC(C)CCNC(=O)Cn1c(=O)oc2cc(S(=O)(=O)N3CC(C)CC(C)C3)ccc21` (stereo not drawn) was tested. Which inhibition did it give?
The inhibition was 2.44% (inactive).

With `Cc1noc(C)c1C(=O)Nc1ccccn1` as the compound, how does the inhibition read?
The inhibition was -8.05% (inactive).

For `CC(=O)n1c(C=Nc2ccccc2)c(O)c2ccccc21`, which inhibition is on record?
Its inhibition is -2.55% (inactive).

For `COc1ccc(C2=NOC3(CC(=O)N(c4ccc(Cl)cc4)C3=O)C2)c(OC)c1` (stereo not drawn), which inhibition is on record?
The inhibition was -7.66% (inactive).

How did the inhibition turn out when `CC(=O)Nc1ccccc1NC(=O)c1cc(C)cc(C)c1` was run?
The inhibition was 3.76% (inactive).

For `CCCOc1ccc(N2C(=O)CC(N(CCc3ccc(S(N)(=O)=O)cc3)C(C)=O)C2=O)cc1` (stereo not drawn), which inhibition is on record?
The inhibition was -12.7% (inactive).

With `COc1cccc(NC(=O)Cn2cnc3sc(C)c(S(=O)(=O)N4CCN(C)CC4)c3c2=O)c1` as the compound, how does the inhibition read?
Its inhibition is 10.7% (inactive).

`Cc1[nH][nH]c(=O)c1C(c1ccc(-c2ccc(Cl)cc2)o1)c1c(C)[nH][nH]c1=O` was tested. Which inhibition did it give?
Its inhibition is 53.1% (active).

Which inhibition does the source give for `CCc1cccc(NC(=O)COC(=O)C2CCN(c3ccc(C(F)(F)F)cn3)CC2)c1` here?
Its inhibition is 33.7% (inactive).

For `Cc1cc(Nc2ccc(Br)cc2)nc2ccccc12`, which inhibition is on record?
Its inhibition is 0.575% (inactive).

Which inhibition does the source give for `O=C(COC(=O)CNC(=O)C1CCCCC1)NCc1ccccc1` here?
Its inhibition is 4.4% (inactive).

For `COc1ccc2oc(-c3cccc(NC(=O)CSc4ccc(Cl)cc4)c3)nc2c1`, which inhibition is on record?
The inhibition was -0.568% (inactive).
